PubChem BioAssay (EPA / NIEHS)
Calls of active or inactive are those of the source. The calls were made as follows: active = hit-call score of the fitted dose curve at least 0.9, where 1 is the maximum; inactive = score below 0.9.

How the values were obtained:
[1] = molecular target: Transcription factor E2F1 (Homo sapiens) (UniProt Q01094); experiment: ATG_E2F_CIS: Attagene CIS-FACTORIAL HepG2 Assay for human E2F Transcription Factor 1 (AID 2282935); details: HepG2 Attagene cis-reporter, E2F reporter RNA transcripts; actives raise or lower the signal
Method in brief: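 Multiplexed cis-reporter assay: HepG2, transient transfection, 24 h dosing, mRNA quantitation by labeled RT-PCR and CE.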

[2] = ATG_E_Box_CIS: Attagene CIS-FACTORIAL HepG2 Assay for human Enhancer Box (E-box) (AID 2282936); details: HepG2 E-box cis-reporter transcription, actives raise or lower the signal
Method in brief: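 Multiplexed CIS reporter system in transiently transfected HepG2 cells measures native transcription factor activity. Reporter RNA after 24 h exposure is profiled by RT-PCR-capillary electrophoresis.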

[3] = ATG_M_61_CIS: Attagene CIS-FACTORIAL HepG2 Assay for M61 Transcription Factor (Internal Marker) (AID 2282937); details: HepG2 Attagene CIS-FACTORIAL M61 internal marker reporter; actives raise or lower the signal
Method in brief: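 Fluorescence from labelled cDNA fragments, separated by capillary electrophoresis, quantifies reporter induction. HepG2 cells bearing transiently transfected cis-promoter MRTUs were incubated with test chemical for 24 h; DMSO defined baseline for gain/loss fitting.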

[4] = ATG_EGR_CIS: Attagene CIS-FACTORIAL HepG2 Assay for human Early Growth Response 1 (EGR1) (AID 2282938); details: HepG2 Attagene CIS-FACTORIAL EGR reporter mRNA; actives raise or lower the signal
Method in brief: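 Cell-based multiplex transcription assay: HepG2 carrying transfected cis-element reporter units, 24 h chemical treatment. Fluorescence from capillary electrophoresis of RT-PCR products gives mRNA levels; fitting is bidirectional relative to DMSO.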

[5] = ATG_M_19_CIS: Attagene CIS-FACTORIAL HepG2 Assay for M19 Transcription Factor (Internal Marker) (AID 2282939); details: HepG2 Attagene CIS-FACTORIAL M19 internal marker reporter; actives raise or lower the signal
Method in brief: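 Transfect HepG2 with MRTU reporter library → dose chemical, 24 h → isolate total RNA, reverse-transcribe with oligo(dT) → PCR, 6-FAM label, HpaI cut (2 h, 37 C) → capillary electrophoresis. Bidirectional fit vs DMSO.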

[6] = ATG_ERE_CIS: Attagene CIS-FACTORIAL HepG2 Assay for Estrogen Response Element (ERE) (AID 2282940); details: HepG2 ERE cis-reporter, Attagene RNA transcript; actives raise or lower the signal
Method in brief: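 Transient MRTU transfection of human HepG2; cis-element promoters; 24 h dosing; total RNA → RT (oligo dT) → PCR → 6-FAM primer extension → HpaI digest → CE fluorescence. Bidirectional fit, DMSO baseline.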

[7] = ATG_Ets_CIS: Attagene CIS-FACTORIAL HepG2 Assay for human Erythroblast Transformation Specific (ETS) (AID 2282941); details: HepG2 ETS cis-reporter transcription, actives raise or lower the signal
Method in brief: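 Steps: transfect HepG2 with multiple reporter units; treat compound 24 h; isolate RNA, DNase-treat, reverse-transcribe; PCR-amplify, label with 6-FAM, digest with HpaI; separate by capillary electrophoresis. Activity fitted both directions versus DMSO.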

[8] = molecular target: Hepatocyte nuclear factor 3-beta (Homo sapiens) (UniProt Q9Y261); experiment: ATG_FoxA2_CIS: Attagene CIS-FACTORIAL HepG2 Assay for human Forkhead box A2 (FOXA2) (AID 2282942); details: HepG2 cis-reporter transcription factor activity, 24 h; actives raise or lower the signal
Method in brief: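 In transiently transfected human HepG2 cells, promoter-driven reporter mRNA levels after 24 h chemical exposure are determined via RT-PCR with capillary electrophoresis. DMSO serves as baseline for bidirectional fitting.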

[9] = ATG_FoxO_CIS: Attagene CIS-FACTORIAL HepG2 Assay for human Forkhead box O (FoxO) (AID 2282943); details: HepG2 Attagene cis-reporter, FoxO element, mRNA; actives raise or lower the signal
Method in brief: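 HepG2 cells transiently transfected with cis-promoter-driven multiple reporter transcription units; 24 h after chemical dosing, reporter mRNA quantified by RT-PCR, fluorescent primer extension, HpaI digestion and capillary electrophoresis. Bidirectional fitting versus DMSO baseline.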

[10] = ATG_GATA_CIS: Attagene CIS-FACTORIAL HepG2 Assay for human GATA Binding Protein (AID 2282944); details: HepG2 GATA cis-element reporter, Attagene multiplex mRNA; actives raise or lower the signal
Method in brief: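 Transient MRTU transfection, HepG2, 24 h compound exposure. Total RNA → oligo(dT) RT → PCR → 6-FAM primer extension → HpaI cut → CE. Bidirectional fit vs DMSO.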

[11] = ATG_GRE_CIS: Attagene CIS-FACTORIAL HepG2 Assay for human Glucocorticoid Response Elements (GRE) (AID 2282947); details: HepG2 GRE cis-reporter, Attagene multiplex mRNA; actives raise or lower the signal
Method in brief: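 Following 24 h chemical exposure of transiently transfected HepG2 cells, total RNA was reverse-transcribed and reporter cDNA amplified, fluorescently labelled and sized by capillary electrophoresis. Signal gain or loss was fitted relative to DMSO vehicle.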

[12] = ATG_ISRE_CIS: Attagene CIS-FACTORIAL HepG2 Assay for human Interferon Regulatory Factor 1 (IRF1) binding to an Interferon-Stimulated Response Element (ISRE) (AID 2282948); details: HepG2 ISRE cis-reporter (Attagene), mRNA transcription readout; actives raise or lower the signal
Method in brief: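 Transfected HepG2 (multiple reporter transcription units, cis elements) dosed 24 h. RNA → oligo(dT) RT → PCR → 6-FAM primer extension → HpaI → CE. DMSO = negative control/baseline.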

[13] = ATG_M_32_CIS: Attagene CIS-FACTORIAL HepG2 Assay for M32 Transcription Factor (Internal Marker) (AID 2282949); details: HepG2 Attagene cis-factorial M32 reporter, mRNA; actives raise or lower the signal;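 also: background control marker of the multiplexed CIS panel rather than a real target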
Method in brief: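 HepG2 cells transiently transfected with multiplexed cis-regulated reporter units, dosed 24 h. Reporter mRNA quantified by RT-PCR, 6-FAM labelling, HpaI digestion and capillary electrophoresis; bidirectional fit vs DMSO.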

[14] = ATG_M_06_CIS: Attagene CIS-FACTORIAL HepG2 Assay for M06 Transcription Factor (Internal Marker) (AID 2282950); details: HepG2 Attagene CIS-FACTORIAL M06 internal marker reporter; actives raise or lower the signal
Method in brief: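 Read-out is fluorescence of labelled reporter cDNA fragments resolved by capillary electrophoresis after RT-PCR. Cells: HepG2 carrying transfected cis-promoter reporter units, treated 24 h. Gain or loss of signal fitted relative to DMSO.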

[15] = molecular target: Hypoxia-inducible factor 1-alpha (Homo sapiens) (UniProt Q16665); experiment: ATG_HIF1a_CIS: Attagene CIS-FACTORIAL HepG2 Assay for human Hypoxia Inducible Factor 1 (HIF1A) (AID 2282951); details: HepG2 Attagene cis-factorial HIF1a reporter transcription; actives raise or lower the signal
Method in brief: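 In this multiplexed cell assay, HepG2 cells bearing transfected cis reporters are dosed for 24 h and reporter mRNA is read by RT-PCR plus capillary electrophoresis; signal increases and decreases are both scored against DMSO.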

[16] = molecular target: Hepatocyte nuclear factor 6 (Homo sapiens) (UniProt Q9UBC0); experiment: ATG_HNF6_CIS: Attagene CIS-FACTORIAL HepG2 Assay for human Hepatocyte Nuclear Factor 6 (HNF6) (AID 2282952); details: HepG2 Attagene cis-factorial HNF6 reporter transcription; actives raise or lower the signal
Method in brief: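 HepG2, transient MRTU transfection (cis promoters); 24 h chemical exposure; total RNA → oligo(dT) RT → PCR → 6-FAM labelling → HpaI cut → CE; bidirectional fit vs DMSO.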

[17] = molecular target: Heat shock factor protein 1 (Homo sapiens) (UniProt Q00613); experiment: ATG_HSE_CIS: Attagene CIS-FACTORIAL HepG2 Assay for human Heat Shock Transcription Factor 1 (HSE) (AID 2282953); details: HepG2 HSE cis-reporter, Attagene RNA transcription; actives raise or lower the signal
Method in brief: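 HepG2, transient MRTU transfection, cis-promoter reporters (endogenous TF activity). 24 h compound. RNA → oligo(dT) RT → PCR → 6-FAM primer extension → HpaI cut → CE. Bidirectional fit vs DMSO.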

[18] = ATG_MRE_CIS: Attagene CIS-FACTORIAL HepG2 Assay for human Metal Responsive Element (MRE) (AID 2282954); details: HepG2 MRE cis-reporter transcription, Attagene multiplex; actives raise or lower the signal
Method in brief: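 Step one: transfect HepG2 with cis-regulated reporter units. Step two: dose 24 h. Step three: isolate RNA, RT-PCR, 6-FAM label, HpaI digest, capillary electrophoresis. Fit bidirectionally to DMSO.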

[19] = molecular target: Bile acid receptor (Homo sapiens) (UniProt Q96RI1); experiment: ATG_IR1_CIS: Attagene CIS-FACTORIAL HepG2 Assay for human Nuclear Receptor Subfamily 1 Group H Member 4 (NR1H4), IR1 submotif (AID 2282946); details: IR1 reporter transcription, actives raise or lower the signal
Method in brief: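 Transient MRTU transfection, HepG2; 24 h dosing; RNA → RT-PCR → 6-FAM primer extension → HpaI digest → capillary electrophoresis fluorescence. Gain/loss of signal fitted relative to DMSO.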

[20] = ATG_GLI_CIS: Attagene CIS-FACTORIAL HepG2 Assay for human Zinc Finger Protein GLI1 (AID 2282945); details: HepG2, Attagene cis-factorial reporter mRNA, GLI element; actives raise or lower the signal
Method in brief: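 HepG2 cells transiently transfected with cis-promoter multiplexed reporter units report endogenous transcription factor activity. After 24 h chemical exposure, reporter mRNA was quantified by RT-PCR, 6-FAM labelling, HpaI digestion and capillary electrophoresis, with bidirectional fitting against DMSO.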

Measured: AC50

Chain of Hepatocyte nuclear factor 3-beta (Homo sapiens) (Q9Y261 whole entry, looked up): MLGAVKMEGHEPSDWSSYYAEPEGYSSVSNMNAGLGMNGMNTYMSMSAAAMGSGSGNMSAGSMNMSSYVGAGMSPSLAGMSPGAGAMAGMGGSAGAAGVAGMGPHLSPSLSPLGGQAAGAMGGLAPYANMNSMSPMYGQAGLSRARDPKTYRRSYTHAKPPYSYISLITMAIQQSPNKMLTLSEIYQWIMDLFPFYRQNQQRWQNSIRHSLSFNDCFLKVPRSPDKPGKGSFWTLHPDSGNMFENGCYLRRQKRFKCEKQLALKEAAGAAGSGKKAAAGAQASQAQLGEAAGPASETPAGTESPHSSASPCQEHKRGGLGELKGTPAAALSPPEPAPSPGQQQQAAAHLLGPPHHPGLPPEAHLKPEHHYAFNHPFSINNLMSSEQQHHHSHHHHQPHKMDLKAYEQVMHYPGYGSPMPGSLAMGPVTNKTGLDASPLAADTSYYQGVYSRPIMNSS
Chain of Transcription factor E2F1 (Homo sapiens) (Q01094 whole entry, looked up): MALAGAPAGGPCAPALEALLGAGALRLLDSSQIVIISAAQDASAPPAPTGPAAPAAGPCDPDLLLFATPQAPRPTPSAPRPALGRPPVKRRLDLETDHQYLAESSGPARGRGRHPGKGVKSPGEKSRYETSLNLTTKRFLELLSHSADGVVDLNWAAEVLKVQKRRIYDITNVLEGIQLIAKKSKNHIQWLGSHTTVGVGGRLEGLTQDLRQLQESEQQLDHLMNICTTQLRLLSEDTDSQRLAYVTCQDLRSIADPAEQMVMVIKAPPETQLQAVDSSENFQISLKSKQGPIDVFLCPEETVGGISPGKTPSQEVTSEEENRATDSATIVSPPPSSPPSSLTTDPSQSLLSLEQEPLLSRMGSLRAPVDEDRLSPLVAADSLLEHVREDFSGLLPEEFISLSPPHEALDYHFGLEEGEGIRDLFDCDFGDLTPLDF
Chain of Bile acid receptor (Homo sapiens) (Q96RI1 whole entry, looked up): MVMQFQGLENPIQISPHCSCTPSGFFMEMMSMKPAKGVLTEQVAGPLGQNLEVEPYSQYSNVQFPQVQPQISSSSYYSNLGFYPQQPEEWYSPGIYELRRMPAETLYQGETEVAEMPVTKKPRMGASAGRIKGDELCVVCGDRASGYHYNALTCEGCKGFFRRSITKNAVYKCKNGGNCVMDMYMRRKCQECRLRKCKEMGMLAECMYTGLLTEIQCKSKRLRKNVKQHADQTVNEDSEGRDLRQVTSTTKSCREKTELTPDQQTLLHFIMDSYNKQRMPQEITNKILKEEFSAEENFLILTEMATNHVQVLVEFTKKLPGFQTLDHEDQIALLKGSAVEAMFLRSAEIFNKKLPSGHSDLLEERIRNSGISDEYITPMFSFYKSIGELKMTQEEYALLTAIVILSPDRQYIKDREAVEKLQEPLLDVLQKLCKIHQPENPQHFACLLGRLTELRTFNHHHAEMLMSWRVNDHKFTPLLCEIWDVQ
Chain of Hypoxia-inducible factor 1-alpha (Homo sapiens) (Q16665 whole entry, looked up): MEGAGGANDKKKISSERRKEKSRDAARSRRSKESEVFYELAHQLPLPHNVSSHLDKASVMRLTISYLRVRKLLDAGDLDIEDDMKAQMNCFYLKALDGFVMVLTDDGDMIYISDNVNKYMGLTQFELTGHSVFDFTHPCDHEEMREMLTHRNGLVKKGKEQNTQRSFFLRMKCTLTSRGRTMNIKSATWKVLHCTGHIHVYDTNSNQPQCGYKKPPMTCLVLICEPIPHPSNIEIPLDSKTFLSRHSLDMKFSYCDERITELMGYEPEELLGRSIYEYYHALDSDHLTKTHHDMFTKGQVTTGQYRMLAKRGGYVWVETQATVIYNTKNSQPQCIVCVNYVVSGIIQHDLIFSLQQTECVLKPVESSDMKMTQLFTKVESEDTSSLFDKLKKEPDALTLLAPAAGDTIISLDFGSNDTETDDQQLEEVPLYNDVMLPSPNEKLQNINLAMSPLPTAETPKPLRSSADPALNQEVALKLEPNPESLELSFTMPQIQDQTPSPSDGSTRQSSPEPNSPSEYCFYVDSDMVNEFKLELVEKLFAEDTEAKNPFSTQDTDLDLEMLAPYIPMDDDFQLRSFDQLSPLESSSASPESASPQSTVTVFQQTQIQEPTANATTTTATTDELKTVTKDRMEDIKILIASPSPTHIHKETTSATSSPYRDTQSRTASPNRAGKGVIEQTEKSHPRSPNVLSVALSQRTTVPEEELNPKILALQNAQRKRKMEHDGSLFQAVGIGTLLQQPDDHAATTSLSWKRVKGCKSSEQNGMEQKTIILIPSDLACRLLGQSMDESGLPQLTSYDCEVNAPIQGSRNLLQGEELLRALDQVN
Chain of Heat shock factor protein 1 (Homo sapiens) (Q00613 whole entry, looked up): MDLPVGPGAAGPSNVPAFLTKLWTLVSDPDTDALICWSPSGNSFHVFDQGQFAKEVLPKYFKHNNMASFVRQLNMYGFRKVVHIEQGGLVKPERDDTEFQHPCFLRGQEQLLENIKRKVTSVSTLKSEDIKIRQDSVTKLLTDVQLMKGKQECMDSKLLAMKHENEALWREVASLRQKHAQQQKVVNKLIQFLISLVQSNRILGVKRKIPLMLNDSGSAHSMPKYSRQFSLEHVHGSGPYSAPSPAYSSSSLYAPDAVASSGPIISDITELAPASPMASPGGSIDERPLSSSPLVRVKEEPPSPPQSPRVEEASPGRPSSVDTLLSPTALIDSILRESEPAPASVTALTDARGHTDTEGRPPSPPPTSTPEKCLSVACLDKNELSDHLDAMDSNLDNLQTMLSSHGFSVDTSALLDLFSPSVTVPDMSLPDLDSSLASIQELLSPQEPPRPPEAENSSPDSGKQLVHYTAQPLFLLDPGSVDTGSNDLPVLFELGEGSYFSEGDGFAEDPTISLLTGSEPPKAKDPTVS
Chain of Hepatocyte nuclear factor 6 (Homo sapiens) (Q9UBC0 whole entry, looked up): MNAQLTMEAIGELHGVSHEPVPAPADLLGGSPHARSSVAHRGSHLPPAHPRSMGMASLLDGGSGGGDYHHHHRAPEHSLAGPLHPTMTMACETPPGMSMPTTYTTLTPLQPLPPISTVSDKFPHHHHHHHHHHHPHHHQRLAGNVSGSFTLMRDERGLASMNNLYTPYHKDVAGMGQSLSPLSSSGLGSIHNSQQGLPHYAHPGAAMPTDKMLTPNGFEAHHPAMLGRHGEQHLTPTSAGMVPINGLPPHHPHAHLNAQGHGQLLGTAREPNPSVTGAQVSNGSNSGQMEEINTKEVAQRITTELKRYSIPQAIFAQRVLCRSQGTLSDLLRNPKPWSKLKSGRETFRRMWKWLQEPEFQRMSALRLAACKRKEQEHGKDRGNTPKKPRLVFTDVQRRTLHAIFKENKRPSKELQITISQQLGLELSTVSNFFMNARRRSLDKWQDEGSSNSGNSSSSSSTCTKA

CCOC(=O)/C=C\C(=O)OCC
not listed: [19] | [20]
inactive: all other assays above

CCCCCC1=CCCC1=O
active: [13] 148 µM
not listed: [11] | [20]
inactive: all other assays above

Cc1noc(NS(=O)(=O)c2ccc(N)cc2)c1C
not listed: [9] | [11]
inactive: all other assays above

O=C(O[C@@H]1Cc2c(O)cc(O)cc2O[C@@H]1c1cc(O)c(O)c(O)c1)c1cc(O)c(O)c(O)c1
active: [15] 26.8 µM
not listed: [19] | [20]
inactive: all other assays above

C=C(C)C1CC=C(C)CC1 (stereo not drawn)
not listed: [11] | [16] | [19] | [20]
inactive: all other assays above

CCc1cccc(C)c1N(C(=O)CS(=O)(=O)O)C(C)COC (stereo not drawn)
active: [6] 27.5 µM
not listed: [11] | [20]
inactive: all other assays above

C=C[Si](OCCOC)(OCCOC)OCCOC
not listed: [9]
inactive: all other assays above

CCC(C)(O)CCCC(C)C (stereo not drawn)
not listed: [9] | [18]
inactive: all other assays above
